# Reference: PubChem BioAssay (EPA / NIEHS)
# “And” between values parts separate entries of the source, which are not always exact repeats. Equal entries are not always repeated. Inconclusive results are not listed. A structure can be active in one record and inactive in another. The source made the active and inactive calls. The calls were made as follows, unless noted: active = hit-call score of the fitted dose curve at least 0.9, where 1 is the maximum; inactive = score below 0.9.
# Tests used:
# [1] = target: Glucocorticoid receptor (Homo sapiens) (UniProt P04150); test: ATG_GR_TRANS: Attagene TRANS-FACTORIAL HepG2 Assay for human Glucocorticoid Receptor (GR) (AID 2282978; active = hit-call score of the fitted dose curve at least 0.9, where 1 is the maximum;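 also: activators score as hits since higher reporter transcript over DMSO is fitted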); details: HepG2 Attagene TRANS GR reporter, mRNA transcription
# Glucocorticoid receptor (Homo sapiens), sequence (P04150 whole entry, looked up, the tested form may be a part): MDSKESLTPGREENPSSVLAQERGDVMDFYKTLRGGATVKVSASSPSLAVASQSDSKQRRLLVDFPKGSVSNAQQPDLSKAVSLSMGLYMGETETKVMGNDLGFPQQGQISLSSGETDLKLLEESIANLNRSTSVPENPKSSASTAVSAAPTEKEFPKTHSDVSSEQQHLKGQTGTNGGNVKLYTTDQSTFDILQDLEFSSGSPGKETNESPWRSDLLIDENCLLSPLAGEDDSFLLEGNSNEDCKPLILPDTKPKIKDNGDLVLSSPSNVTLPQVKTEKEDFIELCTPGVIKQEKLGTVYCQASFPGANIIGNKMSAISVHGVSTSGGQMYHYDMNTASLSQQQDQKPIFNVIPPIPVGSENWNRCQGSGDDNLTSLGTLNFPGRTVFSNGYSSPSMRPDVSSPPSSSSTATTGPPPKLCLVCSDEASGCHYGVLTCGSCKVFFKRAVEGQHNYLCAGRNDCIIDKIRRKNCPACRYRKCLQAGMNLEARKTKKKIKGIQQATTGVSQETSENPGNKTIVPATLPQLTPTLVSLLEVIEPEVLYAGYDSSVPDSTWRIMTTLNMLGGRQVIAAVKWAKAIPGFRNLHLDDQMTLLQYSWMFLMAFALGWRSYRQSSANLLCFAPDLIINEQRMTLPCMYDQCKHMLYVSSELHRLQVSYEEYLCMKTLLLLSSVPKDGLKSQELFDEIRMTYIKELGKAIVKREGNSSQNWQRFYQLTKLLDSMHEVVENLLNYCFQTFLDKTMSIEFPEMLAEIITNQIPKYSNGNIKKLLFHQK
# Method in brief: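 Fluorescent capillary-electrophoresis quantitation of reporter mRNA is the readout, taken 24 h after dosing human HepG2 cells carrying transiently transfected GAL4-UAS reporter units activated by chimeric NR-GAL4 fusions; activity scored as induction over DMSO.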
# [2] = target: Bile acid receptor (Homo sapiens) (UniProt Q96RI1); test: ATG_FXR_TRANS: Attagene TRANS-FACTORIAL HepG2 Assay for Farnesoid X Receptor (FXR) (AID 2282979; active = hit-call score of the fitted dose curve at least 0.9, where 1 is the maximum;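 also: hits raise reporter mRNA above DMSO so AC50 marks FXR activation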); details: HepG2 Attagene TRANS FXR-GAL4 reporter transcription
# Bile acid receptor (Homo sapiens), sequence (Q96RI1 whole entry, looked up, the tested form may be a part): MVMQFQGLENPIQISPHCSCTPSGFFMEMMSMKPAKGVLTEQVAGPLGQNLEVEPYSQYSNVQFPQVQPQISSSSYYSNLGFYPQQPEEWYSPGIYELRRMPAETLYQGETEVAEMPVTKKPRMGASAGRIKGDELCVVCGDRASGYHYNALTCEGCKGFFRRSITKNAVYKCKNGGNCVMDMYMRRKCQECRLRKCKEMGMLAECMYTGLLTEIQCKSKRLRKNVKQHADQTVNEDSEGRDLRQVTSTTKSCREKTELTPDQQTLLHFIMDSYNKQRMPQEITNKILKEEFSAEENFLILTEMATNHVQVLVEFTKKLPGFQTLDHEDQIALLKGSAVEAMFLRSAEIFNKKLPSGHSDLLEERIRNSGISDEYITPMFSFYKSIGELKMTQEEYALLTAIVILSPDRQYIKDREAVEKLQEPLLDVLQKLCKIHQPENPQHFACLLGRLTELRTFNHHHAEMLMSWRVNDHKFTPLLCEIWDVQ
# Method in brief: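 Reporter transcripts from transfected HepG2 cells were measured 24 h after dosing, using RT-PCR with capillary electrophoresis of 6-FAM-labelled fragments. The read-out reflects activity of exogenous FXR-Gal4 chimera on GAL4-UAS units, with induction relative to DMSO.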
# [3] = target: Hepatocyte nuclear factor 4-alpha (Homo sapiens) (UniProt P41235); test: ATG_HNF4a_TRANS: Attagene TRANS-FACTORIAL HepG2 Assay for human Hepatocyte Nuclear Factor 4 alpha (HNF4a) (AID 2282982; active = hit-call score of the fitted dose curve at least 0.9, where 1 is the maximum); details: HepG2 HNF4a transactivation reporter, mRNA readout
# Hepatocyte nuclear factor 4-alpha (Homo sapiens), sequence (P41235 whole entry, looked up, the tested form may be a part): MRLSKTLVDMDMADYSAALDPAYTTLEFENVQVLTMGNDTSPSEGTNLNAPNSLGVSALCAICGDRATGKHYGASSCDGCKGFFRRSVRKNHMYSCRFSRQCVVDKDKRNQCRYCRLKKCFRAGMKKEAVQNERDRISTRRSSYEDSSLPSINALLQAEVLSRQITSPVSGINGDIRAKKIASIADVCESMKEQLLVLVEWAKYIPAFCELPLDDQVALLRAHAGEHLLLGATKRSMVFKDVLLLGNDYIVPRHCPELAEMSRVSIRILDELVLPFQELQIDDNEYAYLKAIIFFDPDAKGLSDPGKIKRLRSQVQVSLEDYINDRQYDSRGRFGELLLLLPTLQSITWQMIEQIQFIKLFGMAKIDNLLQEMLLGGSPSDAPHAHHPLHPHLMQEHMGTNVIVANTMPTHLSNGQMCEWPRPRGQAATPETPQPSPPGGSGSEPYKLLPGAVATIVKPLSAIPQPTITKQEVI
# Method in brief: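 Activity of an exogenous HNF4a–Gal4 fusion scored as induced GAL4-UAS reporter transcripts after 24 h chemical exposure of transfected human HepG2 cells. Read-out via RT-PCR with 6-FAM labelling and capillary electrophoresis; rise over DMSO baseline.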
# [4] = ATG_M_06_TRANS: Attagene TRANS-FACTORIAL HepG2 Assay for M06 Transcription Factor (Internal Marker) (AID 2282983; active = hit-call score of the fitted dose curve at least 0.9, where 1 is the maximum); details: HepG2 Attagene TRANS M06 internal marker reporter
# Method in brief: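 Background-control reporter readout: after 24 h chemical exposure of transiently transfected HepG2 (GAL4-UAS reporter units), mRNA quantified by RT-PCR with fluorescent labeling and capillary electrophoresis. Gain-of-signal fitting against DMSO baseline.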
# [5] = ATG_M_32_TRANS: Attagene TRANS-FACTORIAL HepG2 Assay for M32 Transcription Factor (Internal Marker) (AID 2282984; active = hit-call score of the fitted dose curve at least 0.9, where 1 is the maximum); details: HepG2 Attagene TRANS M32 internal marker reporter
# Method in brief: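 Internal background reporter in transfected HepG2: after 24 h chemical exposure, RNA reverse-transcribed, reporter cDNA amplified, fluorescently labelled and HpaI-cut, then sized by capillary electrophoresis. Gain of signal fitted against DMSO control.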
# [6] = target: Transcriptional activator Myb (Homo sapiens) (UniProt P10242); test: ATG_Myb_CIS: Attagene CIS-FACTORIAL HepG2 Assay for human Myeloblastosis (Myb) Proto-Oncogene Transcription Factor (AID 2282986); details: HepG2 Attagene CIS-FACTORIAL Myb reporter transcription; actives raise or lower the signal
# Transcriptional activator Myb (Homo sapiens), sequence (P10242 whole entry, looked up): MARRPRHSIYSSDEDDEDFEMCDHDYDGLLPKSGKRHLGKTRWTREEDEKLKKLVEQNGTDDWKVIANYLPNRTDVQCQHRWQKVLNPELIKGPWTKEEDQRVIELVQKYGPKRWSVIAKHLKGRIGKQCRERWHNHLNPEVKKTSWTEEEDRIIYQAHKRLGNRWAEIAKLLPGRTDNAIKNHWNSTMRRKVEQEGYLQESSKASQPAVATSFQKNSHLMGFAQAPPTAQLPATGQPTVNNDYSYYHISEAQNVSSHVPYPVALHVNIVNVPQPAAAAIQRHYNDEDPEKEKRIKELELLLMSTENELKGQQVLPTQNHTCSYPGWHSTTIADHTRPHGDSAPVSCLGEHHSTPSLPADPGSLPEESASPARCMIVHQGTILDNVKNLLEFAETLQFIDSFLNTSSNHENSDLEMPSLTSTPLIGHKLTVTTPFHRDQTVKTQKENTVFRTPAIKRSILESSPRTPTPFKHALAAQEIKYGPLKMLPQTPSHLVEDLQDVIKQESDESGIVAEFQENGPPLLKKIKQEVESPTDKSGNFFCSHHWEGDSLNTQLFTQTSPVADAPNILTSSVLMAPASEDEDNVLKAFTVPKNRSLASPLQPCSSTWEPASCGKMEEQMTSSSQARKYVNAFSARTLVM
# Method in brief: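 Reporter transcript levels, quantified by fluorescent RT-PCR and capillary electrophoresis, serve as the read-out. Transfected HepG2 cells carrying cis-promoter reporter units are dosed for 24 hours, and curves are fitted bidirectionally against DMSO controls.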
# [7] = target: Nuclear respiratory factor 1 (Homo sapiens) (UniProt Q16656); test: ATG_NRF1_CIS: Attagene CIS-FACTORIAL HepG2 Assay for human Nuclear Respiratory Factor 1 (NRF1) Orphan Gene (AID 2282987); details: HepG2 NRF1 cis-element reporter, Attagene multiplex; actives raise or lower the signal
# Nuclear respiratory factor 1 (Homo sapiens), sequence (Q16656 whole entry, looked up): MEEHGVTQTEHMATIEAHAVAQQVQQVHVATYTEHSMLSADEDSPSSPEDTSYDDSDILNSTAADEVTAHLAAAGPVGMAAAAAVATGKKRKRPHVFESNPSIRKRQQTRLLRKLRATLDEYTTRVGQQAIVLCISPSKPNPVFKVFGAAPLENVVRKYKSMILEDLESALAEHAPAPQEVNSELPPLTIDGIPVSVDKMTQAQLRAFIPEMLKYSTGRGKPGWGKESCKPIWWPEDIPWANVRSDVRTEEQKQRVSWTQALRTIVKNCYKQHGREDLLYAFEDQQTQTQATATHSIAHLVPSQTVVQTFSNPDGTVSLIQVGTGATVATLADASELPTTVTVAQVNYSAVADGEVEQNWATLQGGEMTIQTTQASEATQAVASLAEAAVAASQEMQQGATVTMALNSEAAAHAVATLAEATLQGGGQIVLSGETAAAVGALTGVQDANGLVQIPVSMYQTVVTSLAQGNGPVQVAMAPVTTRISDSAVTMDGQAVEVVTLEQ
# Method in brief: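 Multiplexed cis-reporter assay, HepG2 cells, 24 h treatment. Total RNA → oligo(dT) RT → PCR with reporter-specific primers → 6-FAM primer extension → HpaI cut → CE. Bidirectional fit vs DMSO.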
# [8] = ATG_NFI_CIS: Attagene CIS-FACTORIAL HepG2 Assay for human Nuclear Factor I (NFI) (AID 2282989); details: HepG2 cis-regulatory reporter, NFI response element transcription; actives raise or lower the signal
# Method in brief: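 Transient MRTU transfection of HepG2 → 24 h chemical dosing → total RNA, oligo(dT) RT → PCR, 6-FAM primer extension, HpaI cut → capillary electrophoresis. Endpoint fitted bidirectionally relative to DMSO.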
# [9] = target: Myc proto-oncogene protein (Homo sapiens) (UniProt P01106); test: ATG_Myc_CIS: Attagene CIS-FACTORIAL HepG2 Assay for human Myelocytomatosis (Myc) Proto-Oncogene Transcription Factor (AID 2282990); details: HepG2, Attagene cis-reporter transcription factor activity; actives raise or lower the signal
# Myc proto-oncogene protein (Homo sapiens), sequence (P01106 whole entry, looked up): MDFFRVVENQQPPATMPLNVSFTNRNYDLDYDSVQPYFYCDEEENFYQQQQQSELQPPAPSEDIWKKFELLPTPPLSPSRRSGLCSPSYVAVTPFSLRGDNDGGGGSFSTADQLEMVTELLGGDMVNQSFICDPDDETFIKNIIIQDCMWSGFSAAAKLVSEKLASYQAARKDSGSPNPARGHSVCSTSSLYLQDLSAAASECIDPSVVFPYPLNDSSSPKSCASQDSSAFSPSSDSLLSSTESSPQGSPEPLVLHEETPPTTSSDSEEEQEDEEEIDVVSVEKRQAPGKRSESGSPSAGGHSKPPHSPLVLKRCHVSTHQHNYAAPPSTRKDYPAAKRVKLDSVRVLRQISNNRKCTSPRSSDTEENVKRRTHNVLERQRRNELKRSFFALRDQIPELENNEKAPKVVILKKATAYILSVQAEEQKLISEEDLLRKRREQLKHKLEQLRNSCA
# Method in brief: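 Cells of the HepG2 human liver line bear multiple cis-driven reporter transcription units. Reporter mRNA after 24 h exposure is reverse-transcribed, amplified, labelled and resolved by capillary electrophoresis, with gain- or loss-of-signal fitting relative to DMSO.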
# [10] = ATG_NF_kB_CIS: Attagene CIS-FACTORIAL HepG2 Assay for human Nuclear Factor Kappa B (NF-kB) (AID 2282991); details: HepG2 Attagene cis-factorial NF-kB reporter mRNA; actives raise or lower the signal
# Method in brief: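 Transient MRTU transfection of human HepG2 liver cells → 24 h chemical exposure → total RNA, oligo(dT) RT → PCR, 6-FAM primer extension, HpaI digest 2 h 37 C → CE fragment analysis. Bidirectional fitting, DMSO negative control.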
# [11] = ATG_NRF2_ARE_CIS: Attagene CIS-FACTORIAL HepG2 Assay for human Nuclear Factor Erythroid 2 Related Factor 2 (NFR2) response to Antioxidant Response Elements (ARE) (AID 2282992); details: HepG2 Attagene ARE/NRF2 reporter, transcription factor activity; actives raise or lower the signal
# Method in brief: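 Endogenous transcription factor activity read out as reporter transcript levels (RT-PCR plus capillary electrophoresis, fluorescence) in transiently transfected HepG2 cells. Measured at 24 h after dosing; gain or loss of signal fitted versus DMSO.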
# [12] = ATG_Oct_MLP_CIS: Attagene CIS-FACTORIAL HepG2 Assay for human Octamer-Binding Transcription Factor (Oct) (AID 2282993); details: HepG2 Attagene cis-factorial Oct reporter, mRNA; actives raise or lower the signal
# Method in brief: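 Transient MRTU transfection of HepG2 → 24 h compound treatment → RNA isolation, reverse transcription, PCR → 6-FAM primer extension, HpaI digest → capillary electrophoresis. Activity fitted both directions against DMSO.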
# [13] = target: Cellular tumor antigen p53 (Homo sapiens) (UniProt P04637); test: ATG_p53_CIS: Attagene CIS-FACTORIAL HepG2 Assay for human p53 Transcription Factor (AID 2282994); details: HepG2 p53 cis-element reporter, Attagene mRNA; actives raise or lower the signal
# Cellular tumor antigen p53 (Homo sapiens), sequence (P04637 whole entry, looked up): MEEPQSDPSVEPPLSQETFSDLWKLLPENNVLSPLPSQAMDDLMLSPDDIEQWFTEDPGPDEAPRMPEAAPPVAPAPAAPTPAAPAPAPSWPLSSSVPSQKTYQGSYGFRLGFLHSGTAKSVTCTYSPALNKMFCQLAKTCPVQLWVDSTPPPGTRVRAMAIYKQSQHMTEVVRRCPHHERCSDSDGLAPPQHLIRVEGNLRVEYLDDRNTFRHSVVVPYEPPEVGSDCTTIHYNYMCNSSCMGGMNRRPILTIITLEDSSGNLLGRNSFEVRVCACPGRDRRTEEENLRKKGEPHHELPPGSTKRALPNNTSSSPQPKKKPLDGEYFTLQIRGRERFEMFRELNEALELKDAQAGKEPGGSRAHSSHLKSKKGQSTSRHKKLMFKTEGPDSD
# Method in brief: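 Endogenous p53 activity read in transiently transfected HepG2 from a cis-element-driven reporter transcript after 24 h exposure. RNA reverse-transcribed, PCR-amplified, fluorescently labelled and sized by capillary electrophoresis; gain or loss fitted against DMSO baseline.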
# [14] = BSK_3C_uPAR: BioMAP Diversity Plus: 3C Assay for Urokinase-type plasminogen activator receptor (uPAR) Biomarker Activity (AID 2282998); details: BioMAP 3C HUVEC, uPAR biomarker ELISA; actives raise or lower the signal
# Method in brief: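 ELISA readout of uPAR on human vascular endothelium (umbilical vein primary cells), taken 24 h after chemical dosing. Increases and decreases are both fitted relative to DMSO vehicle.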
# [15] = BSK_3C_VCAM1: BioMAP Diversity Plus: 3C Assay for Vascular cell adhesion molecule 1 (VCAM1) Biomarker Activity (AID 2282999); details: BioMAP 3C HUVEC, VCAM1 ELISA, cytokine-stimulated; actives raise or lower the signal
# Method in brief: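 Activity fitted in both directions relative to DMSO, with ELISA measurement of the surface marker on primary HUVEC (3C) at 24 h post-treatment; parallel SRB staining (0.1% SRB, TCA-fixed, 560 nm) flagged overt cytotoxicity.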
# [16] = BSK_4H_Eotaxin3: BioMAP Diversity Plus: 4H Assay for Eotaxin 3 Biomarker Activity (AID 2283000); details: primary human endothelial cells (HUVEC); actives raise or lower the signal;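 as to outcome: CCL26 protein level quantified by ELISA in parallel with SRB cytotoxicity check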
# Method in brief: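 Human umbilical vein endothelial cells (BSK_4H system) dosed with test chemical; Eotaxin-3 (CCL26) measured by ELISA 24 h after dosing. Bidirectional curve fitting relative to DMSO negative control as baseline.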
# [17] = target: Oxysterols receptor LXR-alpha (Homo sapiens) (UniProt Q13133); test: ATG_LXRa_TRANS: Attagene TRANS-FACTORIAL HepG2 Assay for human Liver X Receptor alpha (LXRa) (AID 2282980; active = hit-call score of the fitted dose curve at least 0.9, where 1 is the maximum); details: HepG2 Attagene TRANS reporter, LXRa transactivation
# Oxysterols receptor LXR-alpha (Homo sapiens), sequence (Q13133 whole entry, looked up, the tested form may be a part): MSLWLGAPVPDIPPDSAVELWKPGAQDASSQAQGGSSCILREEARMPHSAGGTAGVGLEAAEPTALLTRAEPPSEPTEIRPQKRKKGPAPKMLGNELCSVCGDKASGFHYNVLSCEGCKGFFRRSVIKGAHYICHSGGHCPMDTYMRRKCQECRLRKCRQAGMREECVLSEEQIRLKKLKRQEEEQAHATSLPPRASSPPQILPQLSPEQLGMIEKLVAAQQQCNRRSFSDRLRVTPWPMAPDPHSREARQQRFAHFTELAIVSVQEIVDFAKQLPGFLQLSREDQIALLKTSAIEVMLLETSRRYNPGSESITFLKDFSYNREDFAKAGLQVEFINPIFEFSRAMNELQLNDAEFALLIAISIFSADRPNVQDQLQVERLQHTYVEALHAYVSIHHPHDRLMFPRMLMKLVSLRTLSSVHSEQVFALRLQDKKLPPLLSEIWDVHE
# Method in brief: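 Chemical-induced reporter mRNA measured by RT-PCR with fluorescent labelling and capillary electrophoresis after 24 h dosing of transiently transfected HepG2 cells expressing exogenous NR-Gal4 chimeras; increases scored against DMSO baseline.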
# [18] = target: Oxysterols receptor LXR-beta (Homo sapiens) (UniProt P55055); test: ATG_LXRb_TRANS: Attagene TRANS-FACTORIAL HepG2 Assay for human Liver X Receptor beta (LXRb) (AID 2282981; active = hit-call score of the fitted dose curve at least 0.9, where 1 is the maximum); details: HepG2 Attagene TRANS GAL4-LXRb reporter, mRNA
# Oxysterols receptor LXR-beta (Homo sapiens), sequence (P55055 whole entry, looked up, the tested form may be a part): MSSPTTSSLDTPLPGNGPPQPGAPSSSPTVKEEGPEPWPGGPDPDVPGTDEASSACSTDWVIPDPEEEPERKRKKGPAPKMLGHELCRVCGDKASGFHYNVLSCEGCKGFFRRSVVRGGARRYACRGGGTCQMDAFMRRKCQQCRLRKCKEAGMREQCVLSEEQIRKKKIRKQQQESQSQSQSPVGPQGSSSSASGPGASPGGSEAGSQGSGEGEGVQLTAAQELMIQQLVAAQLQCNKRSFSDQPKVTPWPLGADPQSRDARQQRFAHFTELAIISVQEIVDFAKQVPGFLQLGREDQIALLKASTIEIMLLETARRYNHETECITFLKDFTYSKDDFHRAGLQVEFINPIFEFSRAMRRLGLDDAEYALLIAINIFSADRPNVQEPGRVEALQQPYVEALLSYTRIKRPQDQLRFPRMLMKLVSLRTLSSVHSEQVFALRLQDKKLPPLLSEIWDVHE
# Method in brief: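 After 24 h chemical treatment of transfected HepG2 cells carrying exogenous NR-Gal4 chimeras, reporter mRNA was quantified by fluorescent RT-PCR and capillary electrophoresis; activity taken as increase over DMSO controls.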
# [19] = BSK_3C_TissueFactor: BioMAP Diversity Plus: 3C Assay for Tissue Factor Biomarker Activity (AID 2282997); details: BioMAP 3C HUVEC, tissue factor biomarker readout; actives raise or lower the signal
# Method in brief: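 Tissue factor on primary human umbilical vein endothelium was read by ELISA 24 h after dosing, gain or loss relative to DMSO. Cytotoxicity ran alongside via SRB (0.1%, TCA-fixed, 560 nm).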
smiles,measurement,setting,value
CCCCOC(=O)CC(CC(=O)OCCCC)(OC(C)=O)C(=O)OCCCC,outcome,[1],inactive
same,outcome,[2],inactive
same,outcome,[3],inactive
same,outcome,[4],inactive
same,outcome,[5],inactive
same,outcome,[6],inactive
same,outcome,[7],inactive
same,outcome,[8],inactive
same,outcome,[9],inactive
same,outcome,[10],inactive
same,outcome,[11],inactive
same,outcome,[12],inactive
same,outcome,[13],inactive
same,outcome,[14],inactive
same,outcome,[15],inactive
same,outcome,[16],inactive
Oc1ccc2ccccc2c1,outcome,[1],inactive
same,outcome,[17],inactive
same,outcome,[18],inactive
same,outcome,[3],inactive
same,outcome,[4],inactive
same,outcome,[5],inactive
same,outcome,[6],inactive
same,outcome,[7],inactive
same,outcome,[8],inactive
same,outcome,[9],inactive
same,outcome,[10],inactive
same,AC50,[11],15.5 µM (active) and 5.76 µM (active)
same,outcome,[12],inactive
same,AC50,[13],180 µM (active)
same,outcome,[13],inactive
same,outcome,[19],inactive
same,outcome,[14],inactive
same,outcome,[15],inactive
same,AC50,[16],15.7 µM (active)
O=C(O)Cn1c(=O)n(Cc2ccc(Br)cc2F)c(=O)c2ccc(Cl)cc21,outcome,[1],inactive
same,outcome,[2],inactive
same,outcome,[4],inactive
same,outcome,[6],inactive
same,outcome,[7],inactive
same,outcome,[8],inactive
same,outcome,[9],inactive
same,AC50,[10],161 µM (active)
same,AC50,[11],26.5 µM (active)
same,outcome,[12],inactive
same,outcome,[13],inactive
same,outcome,[14],inactive
same,outcome,[15],inactive
same,outcome,[16],inactive
O=C(O)c1ccccc1-n1cc(C(=O)O)c(=O)c2cc(Nc3c(F)cc(F)cc3Cl)c(Cl)cc21,outcome,[1],inactive
same,outcome,[2],inactive
same,outcome,[17],inactive
same,outcome,[4],inactive
same,outcome,[5],inactive
same,outcome,[6],inactive
same,outcome,[7],inactive
same,outcome,[8],inactive
same,outcome,[9],inactive
same,outcome,[10],inactive
same,outcome,[11],inactive
same,outcome,[12],inactive
same,outcome,[13],inactive
same,outcome,[19],inactive
same,outcome,[14],inactive
same,outcome,[15],inactive
same,outcome,[16],inactive
CC[C@@H]1C[C@H](N(Cc2cc(C(F)(F)F)cc(C(F)(F)F)c2)C(C)=O)c2cc(C(F)(F)F)ccc2N1C(=O)OC(C)C,AC50,[1],100 µM (active)
same,outcome,[17],inactive
same,outcome,[18],inactive
same,outcome,[3],inactive
same,outcome,[4],inactive
same,outcome,[5],inactive
same,outcome,[6],inactive
same,outcome,[7],inactive
same,outcome,[8],inactive
same,outcome,[9],inactive
same,outcome,[10],inactive
same,outcome,[11],inactive
same,outcome,[12],inactive
same,outcome,[13],inactive
same,outcome,[19],inactive
same,outcome,[14],inactive
same,outcome,[15],inactive
same,outcome,[16],inactive
CCOC(=O)O[C@H](C)OC(=O)c1ccc2c(c1)cc(C(=O)NC1CCN(C(C)C)CC1)n2Cc1cc(-c2ccc(Cl)s2)on1,outcome,[1],inactive
same,outcome,[2],inactive
same,outcome,[4],inactive
same,outcome,[6],inactive
same,outcome,[7],inactive
same,outcome,[8],inactive
same,outcome,[9],inactive
same,outcome,[10],inactive
same,AC50,[11],9.33 µM (active)
same,outcome,[12],inactive
same,outcome,[13],inactive
same,AC50,[19],9.97 µM (active)
same,AC50,[14],6.09 µM (active)
same,AC50,[15],5.69 µM (active)
same,AC50,[16],8.87 µM (active)
O=C(Nc1ccc(Cl)cc1)Nc1ccc(Cl)c(Cl)c1,outcome,[1],inactive
same,outcome,[2],inactive
same,outcome,[17],inactive
same,outcome,[18],inactive
same,outcome,[3],inactive
same,outcome,[4],inactive
same,outcome,[5],inactive
same,outcome,[6],inactive
same,outcome,[7],inactive
same,outcome,[8],inactive
same,outcome,[9],inactive
same,outcome,[10],inactive
same,AC50,[11],6.66 µM (active)
same,AC50,[12],5.12 µM (active)
same,outcome,[13],inactive
same,AC50,[14],1.89 µM (active)
same,AC50,[15],3.5 µM (active)
same,AC50,[16],2.4 µM (active)
